PubChem BioAssay (EPA / NIEHS)
Records with an inconclusive call do not appear. Some structures have more than one record in an assay (separate samples or runs), and their calls can disagree. The source made the active and inactive calls. How the source made its calls, unless noted: active means hit-call score of the fitted dose curve at least 0.9, where 1 is the maximum; inconclusive means response in the unintended direction; inactive means score below 0.9.

Columns and labels:
[1] = target: Estrogen receptor (Homo sapiens) (UniProt P03372); assay: ATG_ERa_TRANS: Attagene TRANS-FACTORIAL HepG2 Assay for human Estrogen Receptor alpha (ERa) (AID 2282970); conditions: HepG2 Attagene TRANS ERa GAL4 reporter, mRNA
How it was run: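 HepG2 cells transiently transfected with multiplexed GAL4-UAS reporter units read out chimeric NR-Gal4 activity. After 24 h compound exposure, reporter mRNA was quantified by RT-PCR, 6-FAM labeling, HpaI digestion and capillary electrophoresis, relative to DMSO.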

[2] = target: Steroid hormone receptor ERR1 (Homo sapiens) (UniProt P11474); assay: ATG_ERRa_TRANS: Attagene TRANS-FACTORIAL HepG2 Assay for human Estrogen-Related Receptor alpha (ERRa) (AID 2282971); conditions: HepG2 Attagene TRANS reporter, ERRa transactivation
How it was run: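 HepG2 cells transiently transfected with GAL4-UAS reporter units and chimeric NR-Gal4 constructs; after 24 hour compound incubation, reporter mRNA quantified by RT-PCR, fluorescent labelling and capillary electrophoresis, gain of signal versus DMSO.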

[3] = target: X-box-binding protein 1 (Homo sapiens) (UniProt P17861); assay: ATG_Xbp1_CIS: Attagene CIS-FACTORIAL HepG2 Assay for human X-box Binding Protein 1 (XBP1) (AID 2282972; active means hit-call score of the fitted dose curve at least 0.9, where 1 is the maximum; inactive means score below 0.9); conditions: HepG2 XBP1 cis-element reporter, Attagene multiplex; actives raise or lower the signal
How it was run: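 Fluorescence-labelled cDNA fragments from reporter transcripts, separated by capillary electrophoresis, give the signal. Source: HepG2 cells transfected with promoter-driven reporter units, harvested 24 h post-dose. DMSO served as reference for bidirectional curve fitting.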

[4] = ATG_M_19_TRANS: Attagene TRANS-FACTORIAL HepG2 Assay for M19 Transcription Factor (Internal Marker) (AID 2282974); conditions: HepG2 Attagene TRANS-FACTORIAL M19 internal marker reporter
How it was run: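 HepG2 transiently transfected with GAL4-UAS multiplex reporter constructs, exposed 24 h; reporter RNA quantified by RT-PCR, 6-FAM labeling, HpaI digestion and capillary electrophoresis; internal background marker fitted upward versus DMSO.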

[5] = target: Estrogen-related receptor gamma (Homo sapiens) (UniProt P62508); assay: ATG_ERRg_TRANS: Attagene TRANS-FACTORIAL HepG2 Assay for human Estrogen-Related Receptor gamma (ERRg) (AID 2282977); conditions: HepG2 Attagene TRANS reporter, ERRg transactivation;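 further: hits increase reporter signal over DMSO so potencies reflect activators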
How it was run: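 HepG2 cells transiently transfected with multiplexed GAL4-UAS reporter units and chimeric NR-Gal4 constructs were exposed to test chemicals for 24 h. Reporter mRNA was measured by RT-PCR, 6-FAM primer extension, HpaI digestion and capillary electrophoresis; gain-of-signal versus DMSO.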

[6] = target: Glucocorticoid receptor (Homo sapiens) (UniProt P04150); assay: ATG_GR_TRANS: Attagene TRANS-FACTORIAL HepG2 Assay for human Glucocorticoid Receptor (GR) (AID 2282978); conditions: HepG2 Attagene TRANS GR reporter, mRNA transcription;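 further: activators score as hits since higher reporter transcript over DMSO is fitted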
How it was run: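 HepG2 cells transiently transfected with GAL4-UAS reporter units and exogenous GR-Gal4 chimera, dosed 24 h. Reporter mRNA by RT-PCR, FAM labeling, HpaI digest and capillary electrophoresis; gain-of-signal fit versus DMSO.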

[7] = target: Oxysterols receptor LXR-alpha (Homo sapiens) (UniProt Q13133); assay: ATG_LXRa_TRANS: Attagene TRANS-FACTORIAL HepG2 Assay for human Liver X Receptor alpha (LXRa) (AID 2282980); conditions: HepG2 Attagene TRANS reporter, LXRa transactivation
How it was run: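 HepG2 cells transiently transfected with GAL4-UAS reporter units for chimeric NR-Gal4 proteins, exposed to chemicals for 24 h. Reporter mRNA quantified by RT-PCR and capillary electrophoresis; gain of signal fitted relative to DMSO.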

[8] = target: Nuclear receptor subfamily 4 group A member 2 (Homo sapiens) (UniProt P43354); assay: ATG_NURR1_TRANS: Attagene TRANS-FACTORIAL HepG2 Assay for human Nuclear Receptor Related Protein 1 (NURR1) (AID 2282985); conditions: HepG2 Attagene TRANS reporter, mRNA readout
How it was run: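 HepG2 cells transiently transfected with GAL4-UAS reporter units and chimeric NR-Gal4 constructs; chemical exposure 24 h. Reporter mRNA quantified by RT-PCR, fluorescent labelling and capillary electrophoresis; gain of signal fitted relative to DMSO baseline.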

[9] = target: Transcriptional activator Myb (Homo sapiens) (UniProt P10242); assay: ATG_Myb_CIS: Attagene CIS-FACTORIAL HepG2 Assay for human Myeloblastosis (Myb) Proto-Oncogene Transcription Factor (AID 2282986; active means hit-call score of the fitted dose curve at least 0.9, where 1 is the maximum; inactive means score below 0.9); conditions: HepG2 Attagene CIS-FACTORIAL Myb reporter transcription; actives raise or lower the signal
How it was run: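 Transiently transfected HepG2 cells carrying a multiplexed cis-promoter reporter set report endogenous Myb activity after 24 h compound exposure. Reporter mRNA is read by RT-PCR with capillary electrophoresis of fluorescent products, fitted bidirectionally against DMSO.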

[10] = target: Nuclear respiratory factor 1 (Homo sapiens) (UniProt Q16656); assay: ATG_NRF1_CIS: Attagene CIS-FACTORIAL HepG2 Assay for human Nuclear Respiratory Factor 1 (NRF1) Orphan Gene (AID 2282987; active means hit-call score of the fitted dose curve at least 0.9, where 1 is the maximum; inactive means score below 0.9); conditions: HepG2 NRF1 cis-element reporter, Attagene multiplex; actives raise or lower the signal
How it was run: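 HepG2 cells transiently transfected with multiple cis-regulated reporter units, exposed 24 h. Reporter mRNAs measured by RT-PCR, fluorescent labelling, HpaI digestion and capillary electrophoresis; bidirectional fitting against DMSO.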

[11] = target: Myc proto-oncogene protein (Homo sapiens) (UniProt P01106); assay: ATG_Myc_CIS: Attagene CIS-FACTORIAL HepG2 Assay for human Myelocytomatosis (Myc) Proto-Oncogene Transcription Factor (AID 2282990; active means hit-call score of the fitted dose curve at least 0.9, where 1 is the maximum; inactive means score below 0.9); conditions: HepG2, Attagene cis-reporter transcription factor activity; actives raise or lower the signal
How it was run: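 HepG2 cells transiently transfected with multiple cis-promoter-driven reporter transcription units, so endogenous TF activity is read. After 24 h compound exposure, reporter mRNA was quantified by RT-PCR, 6-FAM labelling, HpaI digestion and capillary electrophoresis; bidirectional fit versus DMSO.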

[12] = ATG_GAL4_TRANS: Attagene TRANS-FACTORIAL HepG2 Assay for GAL4 (Internal Marker) (AID 2282976); conditions: HepG2 Attagene TRANS GAL4 internal marker reporter
How it was run: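 Background-control readout: GAL4-UAS reporter transcript in transiently transfected HepG2 cells after 24 h compound exposure. Measured by RT-PCR, 6-FAM primer extension, HpaI digest and capillary electrophoresis; gain-of-signal fit versus DMSO.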

[13] = target: Oxysterols receptor LXR-beta (Homo sapiens) (UniProt P55055); assay: ATG_LXRb_TRANS: Attagene TRANS-FACTORIAL HepG2 Assay for human Liver X Receptor beta (LXRb) (AID 2282981); conditions: HepG2 Attagene TRANS GAL4-LXRb reporter, mRNA
How it was run: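 HepG2 cells transiently transfected with multiple reporter transcription units carrying chimeric NR-Gal4 proteins acting on GAL4-UAS reporters; compound exposure 24 h. Reporter mRNA quantified by RT-PCR, 6-FAM labelling, HpaI digestion and capillary electrophoresis; gain of signal versus DMSO.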

[14] = target: Hepatocyte nuclear factor 4-alpha (Homo sapiens) (UniProt P41235); assay: ATG_HNF4a_TRANS: Attagene TRANS-FACTORIAL HepG2 Assay for human Hepatocyte Nuclear Factor 4 alpha (HNF4a) (AID 2282982); conditions: HepG2 HNF4a transactivation reporter, mRNA readout
How it was run: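 HepG2 cells transiently transfected with multiplexed GAL4-UAS reporter units responsive to chimeric NR-GAL4 proteins; compound exposure 24 h. Reporter mRNA quantified by RT-PCR, 6-FAM labelling, HpaI digestion and capillary electrophoresis; gain of signal versus DMSO baseline.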

[15] = ATG_M_06_TRANS: Attagene TRANS-FACTORIAL HepG2 Assay for M06 Transcription Factor (Internal Marker) (AID 2282983); conditions: HepG2 Attagene TRANS M06 internal marker reporter;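 further: reporter transcript level by RT-PCR then capillary electrophoresis fluorescence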
How it was run: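 HepG2 cells transiently transfected with GAL4-UAS multiple reporter units, dosed 24 h. Reporter RNA reverse-transcribed, PCR-amplified, 6-FAM-labeled, HpaI-digested and quantified by capillary electrophoresis; this internal-marker signal fitted upward relative to DMSO.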

[16] = ATG_M_32_TRANS: Attagene TRANS-FACTORIAL HepG2 Assay for M32 Transcription Factor (Internal Marker) (AID 2282984); conditions: HepG2 Attagene TRANS M32 internal marker reporter
How it was run: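 HepG2 cells transiently transfected with multiple GAL4-UAS reporter transcription units, dosed for 24 hours; reporter mRNA quantified by RT-PCR, 6-FAM primer extension, HpaI digestion and capillary electrophoresis. Gain-of-signal fitted versus DMSO baseline; internal background-control marker.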

[17] = target: Bile acid receptor (Homo sapiens) (UniProt Q96RI1); assay: ATG_FXR_TRANS: Attagene TRANS-FACTORIAL HepG2 Assay for Farnesoid X Receptor (FXR) (AID 2282979); conditions: HepG2 Attagene TRANS FXR-GAL4 reporter transcription;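 further: hits raise reporter mRNA above DMSO so AC50 marks FXR activation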
How it was run: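 HepG2 cells were transiently transfected with GAL4-UAS reporters driven by chimeric NR-Gal4 proteins and dosed for 24 h. Reporter mRNA was quantified by RT-PCR, fluorescent labelling, HpaI digestion and capillary electrophoresis, with gain of signal scored versus DMSO.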

[18] = ATG_NFI_CIS: Attagene CIS-FACTORIAL HepG2 Assay for human Nuclear Factor I (NFI) (AID 2282989; active means hit-call score of the fitted dose curve at least 0.9, where 1 is the maximum; inactive means score below 0.9); conditions: HepG2 cis-regulatory reporter, NFI response element transcription; actives raise or lower the signal
How it was run: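 Read-out: reporter mRNA via RT-PCR plus capillary electrophoresis with fluorescence detection. Transiently transfected HepG2 (endogenous TF activity on cis promoters), 24 h compound exposure; gain or loss of signal fitted against DMSO.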

[19] = target: Nuclear receptor subfamily 1 group I member 3 (Homo sapiens) (UniProt Q14994); assay: ATG_CAR_TRANS: Attagene TRANS-FACTORIAL HepG2 Assay for human Constitutive Androstane Receptor (CAR) (AID 2282969); conditions: HepG2 Attagene TRANS-FACTORIAL CAR reporter;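 further: activators raise reporter mRNA above DMSO so AC50 marks induction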
How it was run: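 HepG2 cells transiently transfected with multiplexed GAL4-UAS reporter units expressing chimeric NR-Gal4 proteins; compound exposure 24 h. Reporter mRNA measured by RT-PCR, 6-FAM labelling, HpaI digestion and capillary electrophoresis; gain-of-signal fitted against DMSO baseline.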

Measured: AC50

Chain of Estrogen receptor (Homo sapiens) (P03372 whole entry, looked up, the tested form may be a part): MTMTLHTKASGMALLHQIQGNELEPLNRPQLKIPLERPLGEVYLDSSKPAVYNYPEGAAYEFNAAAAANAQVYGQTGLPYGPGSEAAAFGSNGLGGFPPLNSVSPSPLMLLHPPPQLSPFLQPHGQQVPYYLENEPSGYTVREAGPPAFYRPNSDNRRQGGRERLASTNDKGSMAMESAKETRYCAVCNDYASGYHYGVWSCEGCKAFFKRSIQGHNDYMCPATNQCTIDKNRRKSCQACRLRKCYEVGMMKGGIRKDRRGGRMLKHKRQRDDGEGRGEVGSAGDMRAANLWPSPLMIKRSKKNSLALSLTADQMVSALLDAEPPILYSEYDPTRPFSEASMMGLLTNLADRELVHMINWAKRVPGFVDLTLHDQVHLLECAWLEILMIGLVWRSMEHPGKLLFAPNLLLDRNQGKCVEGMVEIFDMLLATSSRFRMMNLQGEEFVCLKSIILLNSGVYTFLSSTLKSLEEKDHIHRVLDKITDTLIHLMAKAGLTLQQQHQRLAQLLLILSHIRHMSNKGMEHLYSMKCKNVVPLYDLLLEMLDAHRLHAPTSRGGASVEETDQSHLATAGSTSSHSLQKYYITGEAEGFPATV
Chain of Nuclear receptor subfamily 4 group A member 2 (Homo sapiens) (P43354 whole entry, looked up, the tested form may be a part): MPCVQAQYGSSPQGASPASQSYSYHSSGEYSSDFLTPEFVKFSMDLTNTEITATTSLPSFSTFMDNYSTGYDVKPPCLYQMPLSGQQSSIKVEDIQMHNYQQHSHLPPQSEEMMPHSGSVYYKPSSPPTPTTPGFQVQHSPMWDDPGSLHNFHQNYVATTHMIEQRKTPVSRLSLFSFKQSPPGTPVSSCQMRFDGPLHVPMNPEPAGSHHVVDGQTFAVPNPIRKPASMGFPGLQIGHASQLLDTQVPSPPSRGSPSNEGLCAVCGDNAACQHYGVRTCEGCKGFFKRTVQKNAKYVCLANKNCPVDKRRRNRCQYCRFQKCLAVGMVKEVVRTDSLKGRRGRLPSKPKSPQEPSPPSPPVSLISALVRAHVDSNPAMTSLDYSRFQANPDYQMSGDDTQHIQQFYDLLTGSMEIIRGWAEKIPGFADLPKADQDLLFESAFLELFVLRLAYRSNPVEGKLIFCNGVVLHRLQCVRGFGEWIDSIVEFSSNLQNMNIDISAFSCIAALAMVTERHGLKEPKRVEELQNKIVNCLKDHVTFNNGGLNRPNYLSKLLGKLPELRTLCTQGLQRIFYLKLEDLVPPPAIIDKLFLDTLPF
Chain of Glucocorticoid receptor (Homo sapiens) (P04150 whole entry, looked up, the tested form may be a part): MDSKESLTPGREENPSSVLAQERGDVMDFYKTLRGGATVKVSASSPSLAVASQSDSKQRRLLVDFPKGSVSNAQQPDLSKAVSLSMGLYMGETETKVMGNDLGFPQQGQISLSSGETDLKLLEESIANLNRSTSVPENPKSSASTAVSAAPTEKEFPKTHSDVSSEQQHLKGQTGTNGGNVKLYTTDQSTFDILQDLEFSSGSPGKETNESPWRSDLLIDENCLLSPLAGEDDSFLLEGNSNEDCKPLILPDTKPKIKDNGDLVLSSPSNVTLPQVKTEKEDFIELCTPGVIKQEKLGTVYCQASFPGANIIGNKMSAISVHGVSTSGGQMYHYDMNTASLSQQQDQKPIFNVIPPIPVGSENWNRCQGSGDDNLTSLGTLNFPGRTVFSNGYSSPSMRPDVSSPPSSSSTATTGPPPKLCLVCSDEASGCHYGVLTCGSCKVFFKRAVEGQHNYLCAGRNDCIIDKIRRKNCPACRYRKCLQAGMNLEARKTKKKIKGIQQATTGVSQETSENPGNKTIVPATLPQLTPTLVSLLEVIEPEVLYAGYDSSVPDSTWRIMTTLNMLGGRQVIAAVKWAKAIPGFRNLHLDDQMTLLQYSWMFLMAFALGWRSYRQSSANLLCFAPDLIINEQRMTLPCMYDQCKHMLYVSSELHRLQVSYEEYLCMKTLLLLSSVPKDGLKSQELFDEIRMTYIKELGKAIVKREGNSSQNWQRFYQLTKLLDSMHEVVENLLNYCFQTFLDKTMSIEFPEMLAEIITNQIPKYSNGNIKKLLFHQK
Chain of X-box-binding protein 1 (Homo sapiens) (P17861 whole entry, looked up, the tested form may be a part): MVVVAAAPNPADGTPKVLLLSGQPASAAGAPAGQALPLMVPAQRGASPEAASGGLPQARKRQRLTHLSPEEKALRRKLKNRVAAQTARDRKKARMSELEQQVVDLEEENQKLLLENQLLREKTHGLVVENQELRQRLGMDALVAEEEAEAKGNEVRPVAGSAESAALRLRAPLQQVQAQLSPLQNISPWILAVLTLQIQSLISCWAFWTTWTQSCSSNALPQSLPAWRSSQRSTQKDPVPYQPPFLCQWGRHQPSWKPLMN
Chain of Steroid hormone receptor ERR1 (Homo sapiens) (P11474 whole entry, looked up, the tested form may be a part): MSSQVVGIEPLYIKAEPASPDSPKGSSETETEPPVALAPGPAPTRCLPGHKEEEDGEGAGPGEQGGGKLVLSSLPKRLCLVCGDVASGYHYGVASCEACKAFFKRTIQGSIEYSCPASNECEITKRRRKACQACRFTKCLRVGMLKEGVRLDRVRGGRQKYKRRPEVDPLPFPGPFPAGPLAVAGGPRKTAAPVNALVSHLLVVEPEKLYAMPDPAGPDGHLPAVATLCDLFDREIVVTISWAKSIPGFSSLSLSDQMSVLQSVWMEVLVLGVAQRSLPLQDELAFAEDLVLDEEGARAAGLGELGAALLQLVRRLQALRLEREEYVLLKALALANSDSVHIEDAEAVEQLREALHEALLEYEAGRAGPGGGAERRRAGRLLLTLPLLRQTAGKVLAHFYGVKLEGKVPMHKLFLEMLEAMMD
Chain of Nuclear respiratory factor 1 (Homo sapiens) (Q16656 whole entry, looked up): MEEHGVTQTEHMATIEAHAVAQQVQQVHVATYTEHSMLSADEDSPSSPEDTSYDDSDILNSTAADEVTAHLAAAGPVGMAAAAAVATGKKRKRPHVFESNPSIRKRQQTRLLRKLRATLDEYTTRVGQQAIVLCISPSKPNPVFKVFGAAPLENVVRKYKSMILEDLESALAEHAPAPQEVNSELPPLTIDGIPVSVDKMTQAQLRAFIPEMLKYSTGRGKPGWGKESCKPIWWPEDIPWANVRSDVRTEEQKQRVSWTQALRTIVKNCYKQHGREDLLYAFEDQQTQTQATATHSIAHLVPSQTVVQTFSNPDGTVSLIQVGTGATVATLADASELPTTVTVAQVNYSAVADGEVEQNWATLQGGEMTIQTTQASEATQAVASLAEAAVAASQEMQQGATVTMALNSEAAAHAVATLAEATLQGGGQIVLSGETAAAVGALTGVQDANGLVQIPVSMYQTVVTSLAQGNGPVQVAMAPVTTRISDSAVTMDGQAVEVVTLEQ
Chain of Oxysterols receptor LXR-beta (Homo sapiens) (P55055 whole entry, looked up, the tested form may be a part): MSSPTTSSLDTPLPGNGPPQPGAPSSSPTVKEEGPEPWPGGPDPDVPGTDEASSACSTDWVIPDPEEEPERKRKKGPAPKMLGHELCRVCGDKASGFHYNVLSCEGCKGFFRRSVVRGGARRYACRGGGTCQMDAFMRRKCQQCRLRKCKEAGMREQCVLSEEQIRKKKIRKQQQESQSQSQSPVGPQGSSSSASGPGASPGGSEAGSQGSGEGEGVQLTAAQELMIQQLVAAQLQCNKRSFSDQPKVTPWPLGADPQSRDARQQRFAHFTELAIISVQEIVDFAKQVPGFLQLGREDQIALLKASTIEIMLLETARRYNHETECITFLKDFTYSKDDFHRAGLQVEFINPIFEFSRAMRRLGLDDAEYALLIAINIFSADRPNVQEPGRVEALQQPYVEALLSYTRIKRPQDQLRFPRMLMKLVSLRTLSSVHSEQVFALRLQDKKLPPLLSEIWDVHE
Chain of Estrogen-related receptor gamma (Homo sapiens) (P62508 whole entry, looked up, the tested form may be a part): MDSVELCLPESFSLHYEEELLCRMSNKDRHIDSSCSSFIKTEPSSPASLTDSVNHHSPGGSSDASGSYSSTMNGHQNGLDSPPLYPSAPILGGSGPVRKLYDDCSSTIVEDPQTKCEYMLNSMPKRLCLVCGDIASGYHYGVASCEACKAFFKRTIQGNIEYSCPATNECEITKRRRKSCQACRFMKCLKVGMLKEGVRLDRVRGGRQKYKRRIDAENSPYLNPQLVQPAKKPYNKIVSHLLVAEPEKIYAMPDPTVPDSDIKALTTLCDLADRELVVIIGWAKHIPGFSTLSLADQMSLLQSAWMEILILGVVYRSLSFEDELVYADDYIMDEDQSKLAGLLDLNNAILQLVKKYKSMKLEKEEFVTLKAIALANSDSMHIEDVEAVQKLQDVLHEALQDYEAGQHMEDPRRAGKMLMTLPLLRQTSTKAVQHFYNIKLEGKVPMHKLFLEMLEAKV
Chain of Transcriptional activator Myb (Homo sapiens) (P10242 whole entry, looked up): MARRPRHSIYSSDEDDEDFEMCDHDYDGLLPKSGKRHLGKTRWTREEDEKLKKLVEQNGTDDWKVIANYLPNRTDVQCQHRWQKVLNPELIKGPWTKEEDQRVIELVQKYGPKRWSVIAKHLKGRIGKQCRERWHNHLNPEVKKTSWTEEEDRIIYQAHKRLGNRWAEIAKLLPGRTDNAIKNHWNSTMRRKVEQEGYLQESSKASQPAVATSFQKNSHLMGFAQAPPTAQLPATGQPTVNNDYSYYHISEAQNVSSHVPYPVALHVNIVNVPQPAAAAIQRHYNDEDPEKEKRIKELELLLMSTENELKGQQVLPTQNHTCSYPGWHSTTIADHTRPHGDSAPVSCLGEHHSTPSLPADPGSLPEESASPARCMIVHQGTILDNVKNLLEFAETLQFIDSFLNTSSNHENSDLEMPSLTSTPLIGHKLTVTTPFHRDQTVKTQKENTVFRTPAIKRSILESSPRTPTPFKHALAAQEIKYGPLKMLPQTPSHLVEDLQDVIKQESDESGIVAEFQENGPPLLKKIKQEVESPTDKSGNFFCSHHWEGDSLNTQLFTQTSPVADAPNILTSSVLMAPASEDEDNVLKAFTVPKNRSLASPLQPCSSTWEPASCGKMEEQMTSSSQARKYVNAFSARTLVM

FC1(F)C=CC(F)(F)C1(F)F
inactive: [1] | [2] | [3] | [4] | [5] | [6] | [7] | [8] | [9] | [10] | [11]

CC1CCC(CO)CC1 (stereo unspecified)
inactive: [1] | [4] | [12] | [6] | [13] | [14] | [15] | [16] | [8] | [9] | [10] | [11]
active: [1] 62.4 µM

CC(C)(O)C(=O)c1ccccc1
inactive: [1] | [2] | [3] | [4] | [5] | [6] | [17] | [13] | [16] | [8] | [10] | [18] | [11]

CCC(C)c1ccccc1O (stereo unspecified)
inactive: [19] | [3] | [4] | [12] | [5] | [6] | [15] | [8] | [9] | [10] | [18] | [11]

CCC(=O)C=Cc1ccc(OC)cc1
inactive: [19] | [2] | [3] | [5] | [6] | [17] | [13] | [14] | [15] | [8] | [10] | [11]
